# Source: PubChem BioAssay
# Activity calls are given as the source filed them. Unless noted, how the calls were made is not given here.
# What was measured:
# [1] = HepG2 liver cancer cell viability effects, profiling panel, resazurin fluorescence, 24 h, PK04 Diversity Set (AID 1172); conditions: higher = more signal
# [2] = basal S. cerevisiae growth modulation, no modifier, primary screen, OD600, strain BY4716, 24 h, basal condition (AID 1173); conditions: OD600, 24 h, higher = more signal, called active from +8 up or from −8 down
# [3] = MM1S myeloma cell viability, profiling panel, resazurin fluorescence, basal, 24 h, PK04 Diversity Set (AID 1174); conditions: higher = more signal, called active from +8 up or from −8 down;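 further: MM1S multiple myeloma cell line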
# [4] = biological target: Dihydroorotate dehydrogenase (quinone), mitochondrial (Plasmodium falciparum (isolate 3D7)) (UniProt Q08210); test: PfDHODH enzyme inhibitors, primary screen, biochemical, C-terminal His tag, absorbance 600 nm (AID 1175); conditions: DCIP absorbance 600 nm, higher = more signal, called active from +8 up or from −8 down;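 further: recombinant parasite enzyme with a five histidine tag at its C terminus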
# [5] = P. aeruginosa biofilm formation inhibitors, primary screen, strain PAO1, LB-PBS medium, absorbance 600 nm (AID 1176); conditions: P. aeruginosa PAO1 growth/biofilm, A600, 12 h; higher = more signal
# [6] = S. cerevisiae RM11-1a growth modifiers, primary screen, strain RM11-1a, OD600, basal, 24 h (AID 1177); conditions: OD600, 24 h, higher = more signal, called active from +8 up or from −8 down;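 further: cultures grown under basal conditions with no added stressor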
# [7] = E. coli acrAB mutant growth effects, primary screen, E. coli filamentation inducers, strain DRC39, OD650, 24 h (AID 1178); conditions: higher = more signal, called active from +8 up or from −8 down;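 further: growth measured as culture turbidity by optical density at 650 nm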
# [8] = E. coli acrAB mutant growth effects, primary screen, E. coli filamentation inducers, strain DRC39, OD650, 48 h (AID 1179);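 further: screen aims at cell division blockers that make cells filament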; conditions: E. coli DRC39 delta-acrAB growth, higher = more signal, called active from +8 up or from −8 down
# [9] = RPMI8226 myeloma cell viability, profiling panel, resazurin fluorescence, basal, 24 h, PK04 Diversity Set (AID 1180); conditions: higher = more signal;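 further: RPMI8826 multiple myeloma cell line at 5000 cells per well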
# [10] = biological target: E3 ubiquitin-protein ligase XIAP (Homo sapiens) (UniProt P98170); test: XIAP binders, primary screen, biophysical, small-molecule microarray, fluorescence 635 nm (AID 1181); conditions: small-molecule microarray binding, higher = more signal;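 further: score merges 667 nm emission and signal to noise over triplicate slides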
# [11] = tested on: XIP peptide (Xip251-270) binding; test: small-molecule binders of XIP peptide, primary screen, biochemical, small-molecule microarray, fluorescence 635/667 nm, 0.1 µg/mL protein (AID 1182); conditions: fluorescent protein binding, 635 nm, higher = more signal, called active from +8 up or from −8 down
# XIP peptide (Xip251-270) = test: small-molecule binders of XIP peptide, primary screen, biochemical, small-molecule microarray, fluorescence 635/667 nm, 0.5 µg/mL protein (AID 1183); conditions: small-molecule microarray binding, fluorescence 635 nm; higher = more signal
# [12] = Plasmodium falciparum growth inhibition, primary screen, strain 3D7, DAPI fluorescence, 100 nL (AID 1184);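 further: parasites grown inside human red blood cells in medium with human serum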; conditions: P. falciparum 3D7 growth, 3 d, higher = more signal
# [13] = biological target: Homeobox protein Hox-A13 (Mus musculus) (UniProt Q62424); test: inhibitors of HoxA13-DNA binding, primary screen, biochemical, fluorescence polarization, labeled oligonucleotide (AID 1185); conditions: 15 min, higher = more signal, called active from +8 up or from −8 down
# [14] = inhibitors of hydroxyurea-induced Chk1 phosphorylation, primary screen, imaging, HeLa, phospho-Chk1 antibody, percent positive cells (AID 1186); conditions: hydroxyurea-induced phospho-Chk1 immunofluorescence imaging, higher = more signal
# [15] = inhibitors of hydroxyurea-induced Chk1 phosphorylation, primary screen, imaging, HeLa, phospho-Chk1 nuclear intensity (AID 1187); conditions: hydroxyurea-induced phospho-Chk1 immunofluorescence imaging, higher = more signal
# Sequence of Dihydroorotate dehydrogenase (quinone), mitochondrial (Plasmodium falciparum (isolate 3D7)) (Q08210 whole entry, looked up): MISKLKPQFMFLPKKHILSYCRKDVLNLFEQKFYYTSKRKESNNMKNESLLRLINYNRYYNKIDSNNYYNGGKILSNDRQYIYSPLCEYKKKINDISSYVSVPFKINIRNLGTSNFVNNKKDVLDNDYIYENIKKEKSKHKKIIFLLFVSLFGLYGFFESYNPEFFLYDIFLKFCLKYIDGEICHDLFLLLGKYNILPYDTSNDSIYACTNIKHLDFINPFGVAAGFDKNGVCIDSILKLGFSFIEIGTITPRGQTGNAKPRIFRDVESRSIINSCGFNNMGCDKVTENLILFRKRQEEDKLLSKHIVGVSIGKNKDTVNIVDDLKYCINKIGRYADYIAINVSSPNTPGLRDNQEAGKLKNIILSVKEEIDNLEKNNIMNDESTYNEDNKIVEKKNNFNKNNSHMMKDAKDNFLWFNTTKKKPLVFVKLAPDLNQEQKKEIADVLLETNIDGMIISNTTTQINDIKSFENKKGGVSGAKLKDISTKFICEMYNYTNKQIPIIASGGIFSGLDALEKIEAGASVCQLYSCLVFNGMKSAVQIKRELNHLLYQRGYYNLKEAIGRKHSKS
# Sequence of E3 ubiquitin-protein ligase XIAP (Homo sapiens) (P98170 whole entry, looked up): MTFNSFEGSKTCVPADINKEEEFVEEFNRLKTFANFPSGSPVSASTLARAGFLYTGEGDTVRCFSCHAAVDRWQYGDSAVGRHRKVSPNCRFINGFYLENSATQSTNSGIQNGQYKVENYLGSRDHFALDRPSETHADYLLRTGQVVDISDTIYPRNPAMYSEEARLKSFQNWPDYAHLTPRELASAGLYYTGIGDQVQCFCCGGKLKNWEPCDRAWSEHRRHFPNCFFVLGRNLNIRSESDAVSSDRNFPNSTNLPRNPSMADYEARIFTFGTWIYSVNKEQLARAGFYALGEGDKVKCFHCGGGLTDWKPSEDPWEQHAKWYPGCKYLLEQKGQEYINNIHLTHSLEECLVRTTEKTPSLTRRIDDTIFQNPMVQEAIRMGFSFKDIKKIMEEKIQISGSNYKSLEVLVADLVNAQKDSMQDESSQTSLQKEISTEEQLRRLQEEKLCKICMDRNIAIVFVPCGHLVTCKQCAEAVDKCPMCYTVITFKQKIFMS
# Sequence of Homeobox protein Hox-A13 (Mus musculus) (Q62424 whole entry, looked up): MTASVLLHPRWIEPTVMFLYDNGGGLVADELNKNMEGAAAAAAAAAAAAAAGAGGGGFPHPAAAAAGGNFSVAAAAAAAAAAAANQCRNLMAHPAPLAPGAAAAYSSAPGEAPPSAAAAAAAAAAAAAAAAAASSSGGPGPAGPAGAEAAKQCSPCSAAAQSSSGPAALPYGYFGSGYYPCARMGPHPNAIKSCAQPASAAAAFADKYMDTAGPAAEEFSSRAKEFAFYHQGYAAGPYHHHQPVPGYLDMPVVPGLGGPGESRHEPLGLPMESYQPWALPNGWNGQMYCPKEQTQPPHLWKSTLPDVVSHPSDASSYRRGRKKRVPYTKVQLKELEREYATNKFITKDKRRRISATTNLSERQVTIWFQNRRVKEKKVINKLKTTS
SMILES,z-score [1],z-score [2],z-score [3],composite z-score [4],z-score [5],z-score [6],z-score [7],z-score [8],z-score [9],composite z-score [10],composite z-score [11],composite z-score (XIP peptide (Xip251-270)),z-score [12],z-score [13],z-score [14],z-score [15]
COC(=O)[C@@]1(CCS(=O)(=O)c2ccccc2)N=C(c2ccc(OCCCO)cc2)O[C@H]1c1ccccc1CN=[N+]=[N-],-0.882,1.38 (inactive),-3.13 (inactive),0.484 (inactive),0.92 (inactive),0.642 (inactive),0.163 (inactive),-0.154 (inactive),-2.55,0.316,1.24 (inactive),0.769,-2.07,-0.977 (inactive),-0.395 (inactive),-0.74 (inactive)
C=CCN1C(=O)[C@@]2(Cc3ccccc31)N=C(c1ccc(OCCCO)cc1)O[C@H]2c1ccccc1,-0.0935,-2.94 (inactive),-2.21 (inactive),0.161 (inactive),0.122 (inactive),1.4 (inactive),1.27 (inactive),0.775 (inactive),-2.81,-0.0009,0.619 (inactive),0.801,-1.16,-4.35 (inactive),-0.456 (inactive),-0.416 (inactive)
CN(C)CCCC[C@@H]1NC(=O)[C@@H]2C[C@H](C(=O)NCCCCCCN)[C@H](c3cccc(OCCO)c3)N2C1=O,-0.06,-0.543 (inactive),0.124 (inactive),-0.981 (inactive),0.187 (inactive),-1.17 (inactive),-0.459 (inactive),-1 (inactive),-0.851,0.115,1.57 (inactive),0.919,0.0561,-3.85 (inactive),-0.945 (inactive),-0.708 (inactive)
COc1cc(Br)cc(C(O)C2C=CC3C(=O)N(C)C(=O)C3N2N2CCCCC2)c1OC (centres undefined),-1.17,-1.43 (inactive),-1.17 (inactive),-0.282 (inactive),0.406 (inactive),1.25 (inactive),-0.596 (inactive),-0.683 (inactive),-1.07,0.0123,-0.0992 (inactive),0.823,-0.11,-2.65 (inactive),0.293 (inactive),0.0293 (inactive)
C#C[C@H](O[Si](C#Cc1ccc(Oc2ccccc2)cc1)(C(C)C)C(C)C)c1ccccc1,-1.03,-12.7 (active),-0.675 (inactive),-0.289 (inactive),0.702 (inactive),0.619 (inactive),-0.363 (inactive),-0.172 (inactive),-1.73,-0.132,0.359 (inactive),-0.418,-1,-1.04 (inactive),0.179 (inactive),-0.049 (inactive)
C=C(CCCC)/C(=C/C[C@H](OC(C)=O)c1ccccc1OCCO)c1cc(C(=O)OC)ccc1OC,-0.0696,-0.863 (inactive),0.911 (inactive),-2.1 (inactive),-0.824 (inactive),-0.0572 (inactive),0.427 (inactive),0.257 (inactive),0.682,-0.28,0.0757 (inactive),-0.167,-2.66,-3.55 (inactive),-0.836 (inactive),-0.714 (inactive)
CC(C)C(=C=CC[C@@H](O)c1ccc(OCCO)cc1)C[C@@H](O)c1ccccn1,-0.287,-0.492 (inactive),-0.426 (inactive),-11.9 (active),0.85 (inactive),0.406 (inactive),-0.235 (inactive),-0.0608 (inactive),-0.538,0.273,1.5 (inactive),0.198,-0.278,-5.14 (inactive),-0.329 (inactive),-0.22 (inactive)
COC(=O)[C@@]1(Cc2ccccc2)[C@H]2c3cc(C(=O)N4CCCC4)n(Cc4ccc(S(C)(=O)=O)cc4)c3C[C@H]2CN1C(=O)c1ccccc1,-0.837,0.912 (inactive),-0.774 (inactive),-0.467 (inactive),0.206 (inactive),-0.33 (inactive),-1.33 (inactive),-0.195 (inactive),-1.14,-0.105,0.478 (inactive),0.215,-1.5,-4.67 (inactive),0.267 (inactive),-0.364 (inactive)
CNS(=O)(=O)c1ccc(C)cc1,0.925,-1.13 (inactive),0.68 (inactive),-1.05 (inactive),0.426 (inactive),-1.4 (inactive),0.738 (inactive),0.774 (inactive),-0.149,-0.328,0.493 (inactive),-0.259,0.749,-0.38 (inactive),-0.41 (inactive),-0.155 (inactive)
